Assay results reported in PubChem BioAssay AID1377 (University of Pittsburgh Molecular Library Screening Center, 2008).
Among all 220,000 compounds or so, about 830 (0.38%) were called active. This is one part of a sample in which actives are shown more often than they occur. A number with no mark means an inactive call.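 The calls were made as follows: active = activation, scaled between plate controls, above about 75% (limit read from the data); inactive = activation under that limit.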

assay: inhibitors of zVAD-triggered necroptosis, primary screen, L929 cells (AID 1377); conditions: ATP luminescence, 24 h, at 10 µM, hits give high values; with zVAD 60 µM unless noted;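 also: 0% = zVAD with DMSO and 100% = DMSO alone without zVAD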

| SMILES | viability rescue |
| --- | --- |
| Cc1ccc(NC(=O)c2ccc(Oc3ncccn3)cc2)cc1 | 3.02% |
| CC(C)C(=O)Nc1ccc2c3c(cccc13)CC2 | 1.59% [with zVAD 20 µM] |
| CCC1CCCCN1CCCNC(=O)c1cc2c(Cl)nc3ccccc3c2s1 (configuration not stated) | 18% |
| COc1ccc(-n2cnc3cc(C(=O)NC4CCCC4)ccc32)cc1 | 76.5% (active) |
| CC(C)n1cnc2c(Nc3cccc(Cl)c3)nc(N(CCO)CCCO)nc21 | 20.9% |
| Cc1[nH]c2ccccc2c1SCC(=O)Nc1nccs1 | 1% |
| CC(NC(=O)Nc1ccc2c(c1)OCO2)c1ccncc1 (configuration not stated) | 1.29% |
| CC(C)NC(=O)NC(=O)COC(=O)c1ccc(NC(=O)CC#N)cc1 | 78.9% (active) |
| CC(=O)Nc1ccc(NC(=S)NC(=O)/C=C/c2ccccc2)cc1 | 80.5% (active) |
| CCC(=O)c1ccc(OCC(=O)Nc2ccc3nc(C)sc3c2)cc1 | 0.76% |
| C=CCO/N=C/C1=C(O)C(C(=O)OC)C(C)(C)CC1=O (configuration not stated) | 4.04% |
| COc1cc(N=Cc2c(O)[nH]c3ccccc23)cc(OC)c1OC | 78.4% [with zVAD 20 µM] (active) |
| COc1ccccc1NC(=O)CSc1nnc(-c2ccoc2C)n1CCc1ccccc1 | -0.28% [with zVAD 20 µM] |
| COc1ccc(Nc2ncc(F)c(N3CCOCC3)n2)cc1 | 75.1% (active) |
| CCOC(=O)N1CCN(C(=O)CSc2ccc(Cl)cc2)CC1 | -0.42% [with zVAD 20 µM] |
| O=C(NC(=S)Nc1ccc2oc(=O)ccc2c1)c1ccc(-c2cccc(Cl)c2Cl)o1 | 0.38% |
| Clc1ccc(-c2cc(-c3ccccn3)on2)c(Cl)c1 | -0.1% |
| COC(=O)C1=C(C(=O)OC)[C@@H]2N(C)c3ccccc3[C@@]23C[C@@H](C(=O)OC)N(C(C)=O)C3=N1 | 0.26% |
| CC1CCCC(C)N1CCCNC(=O)c1cc2c(=O)n(C)c3ccccc3c2n1C (configuration not stated) | 80.8% [with zVAD 20 µM] (active) |
| Cc1ccc(-c2csc(N(Cc3ccco3)C(=O)c3cccs3)n2)cc1 | -0.54% |
| O=C(O)CCn1c(O)c(C=C2N=c3ccccc3=N2)sc1=S | -0.21% |
| O=C(Nc1cccc2c1N(C(=O)c1ccco1)CCC2)c1ccco1 | -0.96% |
| CC1CCCCC1NC(=O)/C(C#N)=C/C=C/c1ccccc1[N+](=O)[O-] (configuration not stated) | 77% (active) |

| SMILES | viability rescue |
| --- | --- |
| CCCCN1C(=O)CC(N2CCOCC2)C1=O (configuration not stated) | -0.32% |
| Cc1noc(C)c1C(=O)OCC(=O)N1CCN(S(=O)(=O)c2ccc3ccccc3c2)CC1 | 0.85% |
| Cn1c(=O)c2c(nc(NCc3ccccc3)n2CC(N)=O)n(C)c1=O | -0.38% |
| O=C(Nc1cccc(-c2nc3ccccc3[nH]2)c1)c1ccc(C(=O)Nc2cccc(-c3nc4ccccc4[nH]3)c2)cc1 | 0.11% |
| Cc1csc(NC(=O)NC2(C(F)(F)F)Oc3ccccc3O2)n1 | 78.5% [with zVAD 20 µM] (active) |
| NC(=O)c1ccc(NC(=O)COC(=O)c2ccc([N+](=O)[O-])cc2)cc1 | 1.41% |
| O=C(Cn1cnc2ccccc2c1=O)Nc1cccc(S(=O)(=O)N2CCCCC2)c1 | 2.04% |
| CN=c1scc(-c2cc(OC)ccc2OC)n1/N=C/c1c(C)[nH]c2ccccc12 | 3.26% [with zVAD 20 µM] |
| CCCCC(CCC(=O)Nc1ccc(C(=O)OCC)cc1)C(=O)O (configuration not stated) | 0.34% [with zVAD 20 µM] |
| COc1ccc(-c2cc(C(=O)NC(Cc3c[nH]c4ccccc34)C(=O)O)c(C)o2)cc1OC (configuration not stated) | 1.33% |
| COc1cc2c(C(=O)N3CCN(C)CC3)c(CSc3ccccc3)n(C)c2cc1Br | -0.59% |
| Cc1ccc(N2C(=O)C(CC(=O)Nc3cccc(F)c3)N(CCc3ccncc3)C2=O)cc1 (configuration not stated) | 6.31% |
| C=CCNC(=O)CC12CC3CC(C1)CC(CC(=O)NCC=C)(C3)C2 | 0.48% |
| CCc1ccccc1N1CN(Cc2ccco2)CNC1=S | 0.22% |
| Cc1cccc(C)c1NC(=O)CSc1ccc([N+](=O)[O-])cn1 | 1.1% |
| CCc1ccc(C2C(C#N)=C(N)N(N3CCOCC3)C3=C2C(=O)CC(C)(C)C3)s1 (configuration not stated) | -0.95% |
| COc1cccc(/C=N/NC(=O)CNC(=O)c2ccc(S(=O)(=O)N3CCOCC3)cc2)c1OC | 0.08% |
| COc1ccccc1N=Cc1c(O)c2ccccc2oc1=O | -0.1% |
| CC(=O)NCCC(=O)Nc1cc(S(=O)(=O)N2CCOCC2)ccc1N1CCOCC1 | 0.76% |
| CCC(C)Sc1nnc(-c2c[nH]c3ccccc23)n1CCOC (configuration not stated) | 2.86% [with zVAD 20 µM] |
| CCCOC(=O)c1c(NC(=O)c2cnn3c2NC(c2ccccc2)CC3C(F)(F)F)sc2c1CCCC2 (configuration not stated) | 7.75% [with zVAD 20 µM] |
| COc1ccccc1OCc1ccc(C(=O)N2CCN(C)CC2)o1 | 0.99% |
| COC(=O)c1[nH]c2ccccc2c1NS(=O)(=O)c1ccc(OC)cc1OC | -0.08% |

| SMILES | viability rescue |
| --- | --- |
| CCOC(=O)N1CCN(C(=O)COc2ccc(Cl)cc2C)CC1 | 0.53% |
| Cc1cccc(C(=O)N2CCC(c3nc4ccccc4s3)CC2)c1 | 12.5% |
| Cc1cc(C(=O)NNS(=O)(=O)c2ccccc2C(F)(F)F)nn1C(C)(C)C | 0.49% |
| COc1cccc(Nc2nc(N)c([N+](=O)[O-])c(NCc3ccco3)n2)c1 | -0.44% |
| O=C(CSc1ccc([N+](=O)[O-])cn1)Nc1ccc(N2CCOCC2)c(Cl)c1 | 80.2% (active) |
| Cc1cc(NC(=O)Nc2ccc(Cl)cc2)n(-c2ccccc2)n1 | 22.9% |
| Cc1[nH]c(=O)c(C(=O)/C=C/c2ccccc2)c2c1CCCC2 | 79.8% [with zVAD 20 µM] (active) |
| CC(=O)Nc1ccc(S(=O)(=O)NCC(=O)OCc2cc(=O)oc3ccc4ccccc4c23)cc1 | 0.62% |
| CCN(c1ccccc1)S(=O)(=O)c1ccc(C(=O)Nc2nccs2)cc1 | 0.94% |
| O=C(/C=C/c1ccccc1)c1ccccc1O | 1.78% |
| CCCn1c(SCC(=O)Nc2cccc(C(=O)OCC)c2)nnc1-c1ccoc1C | -0.07% [with zVAD 20 µM] |
| CN(C(=O)CCn1c(=S)oc2ccccc21)C1CCCCC1 | 0.16% |
| COc1ccc2nc(NC(=O)NC3CCCCC3)sc2c1 | 85.7% (active) |
| Cc1cc(C)cc(NS(=O)(=O)c2ccc(F)cc2)c1 | 0.04% |
| Cc1cccc(CSc2nc3c(c(=O)n2C)SCC3)c1 | -0.37% |
| O=S(=O)(NC1CC1)c1ccc2c3c(cccc13)CC2 | 2.42% |
| CC(C)(C)NC(=O)C(=O)NCc1ccncc1 | 0.53% |
| NS(=O)(=O)c1cccnc1Nc1cccc(Cl)c1 | -0.92% |
| NC(=O)COC(=O)/C=C/c1ccc2ccccc2n1 | 10.8% |
| COc1ccccc1/C=C/CN1CCC(CO)(Cc2ccccc2)CC1 | 0.85% |
| O=C(Nc1cccc(F)c1)N1C2CCC1CC(O)(c1cccnc1)C2 (configuration not stated) | 0.67% |
| COCCN(C(=O)c1ccccc1F)c1c(N)n(Cc2ccccc2)c(=O)[nH]c1=O | 1.78% |
| Cc1oc(C(N)=O)cc1COc1ccc(C(N)=O)cc1 | 1.12% |

| SMILES | viability rescue |
| --- | --- |
| O=C(O)c1ccccc1-c1ccccc1C(=O)Nc1nccs1 | 1.12% |
| O=C(Nc1ccccc1)Nc1ccc(C(F)(F)F)cn1 | 16.8% |
| Cc1ccccc1NC(=O)CSC1=NCCN1 | 101% [with zVAD 20 µM] (active) |
| O=C(Nc1nnc(C2CC2)s1)C1=NN(C2CCS(=O)(=O)C2)C(=O)CC1 (configuration not stated) | 1.75% |
| O=C(COc1cccc(-n2cnnn2)c1)NCCC1=CCCCC1 | 78.2% [with zVAD 20 µM] (active) |
| CCN1CCCC1CNC(=O)c1cc2c(=O)n(C)c3ccccc3c2n1C (configuration not stated) | 22.7% [with zVAD 20 µM] |
| COCC(=O)N=Nc1c(O)[nH]c2ccccc12 | -0.49% [with zVAD 20 µM] |
| COc1cc(/C=N\Nc2nc(-c3cccs3)c(NC(C)=O)s2)ccc1O | 2.98% |
| Cc1cc(C)nc(-n2nc(C)cc2NC(=O)c2ccc(Br)o2)n1 | 82.2% [with zVAD 20 µM] (active) |
| CCN(CC)CCNS(=O)(=O)c1ccc(/C=C/C(=O)O)cc1 | 1.05% |
| CC(C)=CCN1CCN(Cc2ccc(Oc3ncccn3)cc2)CC1CCO (configuration not stated) | -0.77% |
| O=C(C/C(=N\NC(=O)c1ccccc1Br)C(F)(F)F)c1cccs1 | 0.26% |
| Cc1ccc(NC(=O)c2ccccn2)cc1S(=O)(=O)N1CCOCC1 | 1.5% |
| Cc1nn(C)c(Oc2ccccc2)c1CCNS(=O)(=O)c1ccc(F)cc1 | 0.02% [with zVAD 20 µM] |
| COc1cc2c(cc1O)[C@H](Cc1ccc(Oc3cc(C[C@@H]4NCCc5cc(OC)c(O)cc54)ccc3O)cc1)NCC2 | 5.53% |
| CC1CCCCC1NC(=O)CO/N=C/c1ccc(OC(F)F)cc1 (configuration not stated) | 0.48% |
| OCCCNc1nccc(-c2cc(Nc3cccc(Cl)c3)ncn2)n1 | 103% (active) |
| CCc1cc2c(=O)c(-c3nc4ccccc4n3C)c(CCCC(=O)O)oc2cc1OC(=O)C(C)(C)C | 3.54% |
| COc1ccc2nc(Nc3nc4ccc(NC(C)=O)cc4s3)sc2c1 | 0.58% |
| CCOC(=O)c1cc(Sc2ccccc2N)cc(C(=O)OCC)n1 | 0.51% |
| CCOC(=O)c1cn[nH]c1NC(=S)Nc1ccccc1 | 2.47% |
| Cc1ccc(CNC(=O)CCNS(=O)(=O)c2ccc(Br)s2)cc1 | 3.55% |
| Cn1c2ccc(F)cc2c2nnc(NN)nc21 | 1.53% |
